Source: PubChem
The list is not random: actives were taken first. Their share in the collection is about 0.52%.
Sa growth 42C: S. aureus growth inhibition at 42 and 30 °C, primary screen, LtaS inhibitor project, RN4220, two temperatures | 170,000 tested, 0.53% active | relative growth, % (test concentration not listed) | OD600, 20 h, 42 °C; stronger effect = lower value;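 active = relative growth at most 50% at the other temperature and 20+ points below 30 °C, or under 10% at both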
S aureus helic: inhibitors of S. aureus replicative helicase, primary screen, biochemical, fluorescence unwinding readout. 120,000 tested, 0.05% active. inhibition, % (test concentration not listed). purified S. aureus helicase, fluorescence unwinding assay. replicative DNA helicase (DnaC/DnaB), Staphylococcus aureus; in the data active = inhibition above about 25%, passing the limit was not always enough
Of the large screens only hits and unclear results are named; the others gave an inactive call; ! = a repeat was not active.

CO[C@H]1C[C@H](O[C@H]2[C@H](C)[C@@H](O[C@@H]3O[C@H](C)C[C@H](N(C)C)[C@H]3OC(C)=O)[C@@H](C)C[C@@]3(CO3)C(=O)[C@H](C)[C@@H](OC(C)=O)[C@@H](C)[C@@H](C)OC(=O)[C@@H]2C)O[C@@H](C)[C@@H]1OC(C)=O	Sa growth 42C 3.7 (no result: S aureus helic)
CCc1ccc(NC(=O)c2cc(S(=O)(=O)N3CCCCCC3)ccc2F)cc1	none (no result: S aureus helic)
COc1cccc(-n2cc(C(=O)NCCC(C)C)c3ccccc3c2=O)c1	none
C=CCn1c(O)c(C2=c3cc(Br)ccc3=NC2=O)c2ccccc21	Sa growth 42C 1.4
NNC(=O)C1C2CCCCC21 (centres undefined)	none
CN1C=C/C(=C\c2cc[n+](C)c3ccccc23)c2ccccc21	Sa growth 42C 0.6, S aureus helic 86
CN(C)C(=O)/C=C/c1ccc2c(c1)OCO2	none
CCN1CCN(Cc2ccc(NC(=O)c3cc4ccc5cccnc5c4[nH]3)cc2)CC1	S aureus helic 91
CCCc1nnc(NC(=O)c2nc(S(=O)(=O)Cc3ccc(C)cc3)ncc2Cl)s1	Sa growth 42C 4.1 (no result: S aureus helic)
CCOC(=O)C1=C(CN2CCN(c3ccccc3F)CC2)NC(=O)NC1c1ccc(OC)cc1 (centres undefined)	none (no result: S aureus helic)
CCOC(=O)CC(=N)N	S aureus helic 63
Cc1cccc2nc(-c3ccccn3)c(Nc3ccccc3)n12	none (no result: S aureus helic)
COC(=O)c1c(NC(=O)CN2C(=O)c3cccc4cccc2c34)sc2c1CCCC2	none
CN(C)C(=O)c1ccc(NCc2cc(=O)oc3cc(O)ccc23)cc1	none
CCn1cc(C(=O)NCc2cccnc2)c(=O)c2cc(S(=O)(=O)N3CCCC3)ccc21	none
COc1cc2c(cc1OC)C(CC(=O)O)NCC2 (centres undefined)	none
COc1cccc(CNC(=O)CSC)c1	none
Cc1ccc(Cl)cc1NC(=O)CC(O)(C(F)(F)F)C(F)(F)F	Sa growth 42C -0.8
N#Cc1ccc(/C=C/c2ccc(C#N)cc2)cc1	none
N#C/C(N=Cc1ccc(Cl)cc1)=C(\C#N)NC(=O)Nc1ccc(OC(F)(F)F)cc1	none (no result: S aureus helic)
CC(CNC(=S)Nc1cccc(Cl)c1)CSc1ccc(Cl)cc1 (centres undefined)	Sa growth 42C -0.4
C=CC(C)n1c(=O)c2c(nc3n2CCN3c2ccc(Cl)cc2)n(C)c1=O (centres undefined)	none
CN(C1CCCCC1)S(=O)(=O)c1ccc(C(=O)Nc2nnc(-c3cccnc3)o2)cc1	Sa growth 42C 2.3
NC(=S)COc1ccc(F)cc1	S aureus helic 25
COc1ccccc1C(=O)CSc1ccc(Cl)cc1	Sa growth 42C 6.6
CC1CCc2cc(F)cc3c(=O)c(C(=O)O)cn1c23 (centres undefined)	none (no result: S aureus helic)
CC[n+]1ccc(C)c2ccccc21	none
C=CCN1C(=O)/C(=C2\SC(=S)N(CCC)C2=O)c2ccccc21	none
Cc1c(Sc2ccc(Cl)cc2)cnn1C(=O)NC(C)C	none (no result: S aureus helic)
Cc1ccccc1NS(=O)(=O)C(F)(F)F	none
COc1cccc(NC(=O)Cn2sc3ccccc3c2=O)c1	Sa growth 42C -0.2
Cc1nc2ccccc2nc1Sc1nnc(-c2ccccc2)o1	none
Cc1cc(C)n(-c2nc(NC(C)C)nc(NC(C)C)n2)n1	Sa growth 42C -0.4
CCOc1ccc(NC(=O)C2C3C=CC4(O3)C2C(=O)N(C(C)C)C4C(=O)NC2CCCCC2C)cc1 (centres undefined)	none
Cc1ccccc1CS(=O)(=O)c1ncc(Cl)c(C(=O)Nc2nnc(C(C)C)s2)n1	Sa growth 42C 5.7 (no result: S aureus helic)
COc1ccc(/C=C/C(=O)Nc2ccc(C)c(C)c2)cc1OC	none
C(=Nc1cccnc1)c1ccccc1	none
COc1cc(C(=O)OCc2cc3ccccc3nc2Cl)cc2c1OCCO2	none
Cc1ccccc1Nc1cc(C)c(C#N)c2nc3ccccc3n12	Sa growth 42C 1.2
O=c1cc(-c2ccccc2)[nH]n1-c1nc2ccccc2[nH]1	Sa growth 42C 7.5
CC(C)(C)c1ccccc1OCCCCCn1ccnc1	Sa growth 42C -1.0
FC(F)(F)c1cccc(N=Cc2ccccc2)c1	none
